# According to the supplement of paper PMC8728848:
# Shown is part of a subset that was picked to be rich in the strongest signals.
# B1: GST-Gap1 (Streptococcus parasanguinis), A1C3L5 (protein)
# chain: MFYFVPSWYNGQRQWYYDTPWWFRVKNRMTFDDSVNQVKMFLQGQEEIGLMILNYQPQLRYFLHKQNIFGIYYWSFFDDIQNITRSYTKIIHLKDLNWPEGCEFLYSPFAVVVRLKGEIFAIVNYAEDGNLHSVSFQKNGKVTKDYIFDDRGFLSSILYYDIDERPLYQDYLNINGVWQVREFLKKENDPTPILMINDFSDQTFSKKYYNGWEELIKERLAIFQNNHVENEDVFVLASDTQHNQLVSSIFKEHRKIYSFFGNRFNLENLGQDRISINDATFLVVDTEKNEELLRKTCENLVFKSIPIVRLSPFDSRLRLGHSQTVKEQIIYFHIDNIELDELYSVIAIILELMTLHLDIELRIVTFRQDFQLDLLKTWIIDFIKTNHFEDLLFKQISEGENEIEDEGEIELSRIAMECFTNENQIIKCLDTARLVIDLGIEPDLYTQIASISAGIPQINRVSSDYVIHQKNGLVISDISKLSSAIEFYFDGLFNWNEALIYAVRKMSDYTSGKILKQWKGMLKKK
# How the values were obtained:
# Experiment in all cases: glycan array binding signal (z-score within array); higher = stronger binding
# Conditions in all cases: glycan notation: IUPAC condensed, linker removed
# Gal(b1-6)Gal = target: Gal(b1-6)Gal
# How it was run: (§1)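 The binding signal is a Z-score computed within each array. Data were drawn from 3228 arrays in the Consortium for Functional Glycomics database, restricted to those with a known protein sequence. Scores were averaged over arrays of the same protein sequence at different concentrations or buffers, and over linkers, and negative values can be taken as non-binding.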
# Gal3S(b1-4)GlcNAc = target: Gal3S(b1-4)GlcNAc
# How it was run: as §1
# [1] = target: Gal3S(b1-4)[Fuc(a1-3)]Glc
# How it was run: as §1
# GalNAc(a1-3)GalNAc = target: GalNAc(a1-3)GalNAc
# How it was run: as §1
# [2] = target: GalNAc(b1-3)Gal(a1-4)Gal(b1-4)GlcNAc
# How it was run: as §1
# GalNAc(b1-4)GlcNAc = target: GalNAc(b1-4)GlcNAc
# How it was run: as §1
# GlcA(b1-3)GlcNAc = target: GlcA(b1-3)GlcNAc
# How it was run: as §1
# [3] = target: GlcNAc(b1-3)Gal(b1-4)GlcNAc(b1-2)Man(a1-3)[GlcNAc(b1-3)Gal(b1-4)GlcNAc(b1-2)Man(a1-6)]Man(b1-4)GlcNAc(b1-4)GlcNAc
# How it was run: as §1
# [4] = target: GlcNAc(b1-3)Gal(b1-4)GlcNAc(b1-3)Gal(b1-4)GlcNAc(b1-3)Gal(b1-4)GlcNAc(b1-2)Man(a1-3)[GlcNAc(b1-3)Gal(b1-4)GlcNAc(b1-3)Gal(b1-4)GlcNAc(b1-3)Gal(b1-4)GlcNAc(b1-2)Man(a1-6)]Man(b1-4)GlcNAc(b1-4)[Fuc(a1-6)]GlcNAc
# How it was run: as §1
# [5] = target: GlcNAc(b1-3)Gal(b1-4)GlcNAc(b1-3)Gal(b1-4)GlcNAc(b1-3)Gal(b1-4)GlcNAc(b1-3)Gal(b1-4)GlcNAc(b1-2)Man(a1-3)[GlcNAc(b1-3)Gal(b1-4)GlcNAc(b1-3)Gal(b1-4)GlcNAc(b1-3)Gal(b1-4)GlcNAc(b1-3)Gal(b1-4)GlcNAc(b1-2)Man(a1-6)]Man(b1-4)GlcNAc(b1-4)GlcNAc
# How it was run: as §1
# [6] = target: GlcNAc(b1-3)Gal(b1-4)GlcNAc(b1-3)Gal(b1-4)GlcNAc(b1-3)Gal(b1-4)GlcNAc(b1-3)Gal(b1-4)GlcNAc(b1-2)Man(a1-3)[GlcNAc(b1-3)Gal(b1-4)GlcNAc(b1-3)Gal(b1-4)GlcNAc(b1-3)Gal(b1-4)GlcNAc(b1-3)Gal(b1-4)GlcNAc(b1-2)Man(a1-6)]Man(b1-4)GlcNAc(b1-4)[Fuc(a1-6)]GlcNAc
# How it was run: as §1
# [7] = target: GlcNAc(b1-3)Gal(b1-4)GlcNAc(b1-3)Gal(b1-4)GlcNAc(b1-3)Gal(b1-4)GlcNAc(b1-3)Gal(b1-4)GlcNAc(b1-2)[GlcNAc(b1-3)Gal(b1-4)GlcNAc(b1-3)Gal(b1-4)GlcNAc(b1-3)Gal(b1-4)GlcNAc(b1-3)Gal(b1-4)GlcNAc(b1-6)]Man(a1-6)[GlcNAc(b1-3)Gal(b1-4)GlcNAc(b1-3)Gal(b1-4)GlcNAc(b1-3)Gal(b1-4)GlcNAc(b1-3)Gal(b1-4)GlcNAc(b1-2)Man(a1-3)]Man(b1-4)GlcNAc(b1-4)[Fuc(a1-6)]GlcNAc
# How it was run: as §1
# GlcNAc(b1-3)Man = target: GlcNAc(b1-3)Man
# How it was run: as §1
# MurNAc(b1-4)GlcNAc = target: MurNAc(b1-4)GlcNAc
# How it was run: as §1
# [8] = target: Neu5Ac(a2-3)Gal(b1-3)GalNAc(b1-4)[Neu5Ac(a2-8)Neu5Ac(a2-3)]Gal(b1-4)Glc
# How it was run: as §1
# [9] = target: Neu5Ac(a2-3)Gal(b1-4)GlcNAc(b1-2)Man(a1-3)[Neu5Ac(a2-3)Gal(b1-4)GlcNAc(b1-2)Man(a1-6)]Man(b1-4)GlcNAc(b1-4)GlcNAc
# How it was run: as §1
# [10] = target: Neu5Ac(a2-3)Gal(b1-4)GlcNAc(b1-3)Gal(b1-4)GlcNAc(b1-2)Man(a1-3)[Neu5Ac(a2-3)Gal(b1-4)GlcNAc(b1-3)Gal(b1-4)GlcNAc(b1-2)Man(a1-6)]Man(b1-4)GlcNAc(b1-4)GlcNAc
# How it was run: as §1
# [11] = target: Neu5Ac(a2-3)Gal(b1-4)GlcNAc(b1-3)Gal(b1-4)GlcNAc(b1-3)Gal(b1-4)GlcNAc(b1-2)Man(a1-3)[Neu5Ac(a2-3)Gal(b1-4)GlcNAc(b1-3)Gal(b1-4)GlcNAc(b1-3)Gal(b1-4)GlcNAc(b1-2)Man(a1-6)]GalNAc
# How it was run: as §1
# [12] = target: Neu5Ac(a2-3)Gal(b1-4)GlcNAc(b1-3)Gal(b1-4)GlcNAc(b1-6)[Gal(b1-3)]GalNAc
# How it was run: as §1
# [13] = target: Neu5Ac(a2-3)Gal(b1-4)[Fuc(a1-3)]GlcNAc(b1-6)[Gal(b1-3)]GalNAc
# How it was run: as §1
# [14] = target: Neu5Ac(a2-6)Gal(b1-4)GlcNAc(b1-2)Man(a1-3)[GlcNAc(b1-2)Man(a1-6)]Man(b1-4)GlcNAc(b1-4)GlcNAc
# How it was run: as §1
# [15] = target: Neu5Ac(a2-6)Gal(b1-4)GlcNAc(b1-2)Man(a1-3)[Neu5Ac(a2-3)Gal(b1-4)GlcNAc(b1-2)Man(a1-6)]Man(b1-4)GlcNAc(b1-4)GlcNAc
# How it was run: as §1
# [16] = target: Neu5Ac(a2-6)Gal(b1-4)GlcNAc(b1-2)[Neu5Ac(a2-6)Gal(b1-4)GlcNAc(b1-4)]Man(a1-3)[GlcNAc(b1-4)][Neu5Ac(a2-6)Gal(b1-4)GlcNAc(b1-2)[Neu5Ac(a2-6)Gal(b1-4)GlcNAc(b1-6)]Man(a1-6)]Man(b1-4)GlcNAc(b1-4)GlcNAc
# How it was run: as §1
# [17] = target: Neu5Ac(a2-6)Gal(b1-4)GlcNAc(b1-3)Gal(b1-4)GlcNAc(b1-3)Gal(b1-4)GlcNAc(b1-2)Man(a1-3)[Neu5Ac(a2-6)Gal(b1-4)GlcNAc(b1-3)Gal(b1-4)GlcNAc(b1-3)Gal(b1-4)GlcNAc(b1-2)Man(a1-6)]GalNAc
# How it was run: as §1
# [18] = target: Neu5Ac(a2-6)Gal(b1-4)GlcNAc6S
# How it was run: as §1
# [19] = target: Neu5Ac(a2-6)GalNAc(b1-4)GlcNAc6S
# How it was run: as §1
# [20] = target: Neu5Gc(a2-8)Neu5Ac(a2-3)Gal(b1-4)GlcNAc
# How it was run: as §1
binder,measurement,setting,value
B1,glycan array binding signal (z-score),Gal(b1-6)Gal,0.538
same,glycan array binding signal (z-score),Gal3S(b1-4)GlcNAc,0.12
same,glycan array binding signal (z-score),[1],-0.553
same,glycan array binding signal (z-score),GalNAc(a1-3)GalNAc,-0.202
same,glycan array binding signal (z-score),[2],0.159
same,glycan array binding signal (z-score),GalNAc(b1-4)GlcNAc,-0.452
same,glycan array binding signal (z-score),GlcA(b1-3)GlcNAc,5.69
same,glycan array binding signal (z-score),[3],0.668
same,glycan array binding signal (z-score),[4],2.14
same,glycan array binding signal (z-score),[5],0.361
same,glycan array binding signal (z-score),[6],-0.16
same,glycan array binding signal (z-score),[7],0.811
same,glycan array binding signal (z-score),GlcNAc(b1-3)Man,-0.28
same,glycan array binding signal (z-score),MurNAc(b1-4)GlcNAc,-0.969
same,glycan array binding signal (z-score),[8],0.39
same,glycan array binding signal (z-score),[9],-1.31
same,glycan array binding signal (z-score),[10],2.28
same,glycan array binding signal (z-score),[11],2.15
same,glycan array binding signal (z-score),[12],-0.747
same,glycan array binding signal (z-score),[13],1.35
same,glycan array binding signal (z-score),[14],-0.335
same,glycan array binding signal (z-score),[15],0.84
same,glycan array binding signal (z-score),[16],-0.54
same,glycan array binding signal (z-score),[17],2.53
same,glycan array binding signal (z-score),[18],0.323
same,glycan array binding signal (z-score),[19],-0.037
same,glycan array binding signal (z-score),[20],-0.655
